Compounds with a hit are over-represented: about 14% of the library has one in this group of screens.
Marburg entry inh: Marburg virus entry inhibition; Potency, µM (doses to about 37.8 µM), for the others: at the highest dose activity change, negative = inhibition, usual class: inhibitors; 300,000 compounds, 1.8% hits; Marburg virus pseudotyped entry inhibition, cell reporter; calls by dose curve; tested in HEK293 cells; further: potency means the concentration at half of the fitted maximal effect
HCV inhibitor: blocks hepatitis C virus; AID 651820; 340,000 compounds, 3.4% hits; Huh7.5.1 HCVcc-Cre infection, luciferase reporter, 44 h; Potency, µM (series often up to 41.8 µM), for the others: at the top dose activity change, negative = inhibition, most hits filed as inhibitors; further: potency means the concentration at half of the fitted maximal effect
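Reporter virus HCVcc-Cre (~0.5 moi) infects cells exposed to compound; seeding density 1,000 cells/well with 4 h settling beforehand. Luminescence, 15 sec read, taken 44 h post-infection following a 15 min RT substrate incubation.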
HCMV inh: inhibitors of human cytomegalovirus; HFF cells, HCMV-luciferase reporter, 72 h; stronger effect = lower value; activity change, negative = inhibition, % at 57.5 µM; 410,000 compounds, 4.5% hits; AID 1259415; in the data active means activity change below about -60%; inconclusive means no clear call, values can overlap the other calls; inactive means above about -39%
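After 16 h attachment at 37C, HFF cells received test compound and HCMV-luciferase (1 PFU/cell); reporter luminescence read 72 h later, data normalized against buffer-only and known inhibitor Salinomycin.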
Pf growth 48h: P. falciparum growth inhibition at 48 hours (one generation) | P. falciparum luciferase growth in erythrocytes, 48 h | 310,000 compounds, 5.9% hits | AID 504832 | Potency, µM (highest dose often 28.7 µM), for inactives: at the highest dose activity change, negative = inhibition, hits mostly inhibitors; further: potency means the concentration at half of the fitted maximal effect
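Luciferase-expressing P. falciparum in infected erythrocytes (2% hematocrit, 0.1% parasitemia final) in RPMI 1640/0.5% Albumax were exposed to compound for 48 hours at 37 C, 5% CO2; growth read as luminescence.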
Pf growth 96h: inhibits malaria parasite growth, 96 h. P. falciparum luciferase reporter growth, 96 h. Potency, µM (doses to about 28.7 µM), for inactives: at the highest dose activity change, negative = inhibition, actives largely listed as inhibitors. 320,000 compounds, 6.9% hits. AID 504834; further: potency means the concentration at half of the fitted maximal effect
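Two-generation exposure (96 h) targets delayed-death phenotype. Reporter parasites carrying integrated firefly luciferase, in red cells at 2% hematocrit and 0.05% parasitemia final, kept at 37 C, 5% CO2; luminescence loss indicates inhibition.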
Lassa entry inh: blocks Lassa virus binding to or entry into cells. Lassa virus pseudotype entry inhibition, cell reporter. Potency, µM (series often up to 37.9 µM), without a hit: at the top dose activity change, negative = inhibition, actives largely listed as inhibitors. 300,000 compounds, 1.2% hits. AID 540256; calls by dose curve; tested in HEK293 cells; further: potency means the concentration at half of the fitted maximal effect; nearly all actives have a fitted effect of over 50% in size
Numbers without * were called inactive; [ ] = dose if it differs, or a comment. Unless noted, the call rests on the fitted dose curve; in most records, active means well fitted inhibition curve with a large enough effect; inconclusive means small, poorly fitted or top-dose-only effect, or another doubt; inactive means no such curve, though single readings can be large or run the other way. On the % scale 0 is the no-effect control and ±100 the full control effect.

Results for CC(CCN1CCCc2nc(C)c(C)cc21)=NO[C@H](C)c1cn([C@@H]2COC[C@@H]2O)nn1 ?
Marburg entry inh: 7%[14.2 µM]; Lassa entry inh: inconclusive

What do the screens show for `CCOc1ccc(S(=O)(=O)N2CCN(C(=O)c3ccc(-n4cncn4)c([N+](=O)[O-])c3)CC2)cc1`?
Marburg entry inh: -4%; HCV inhibitor: 11µM*; HCMV inh: -4; Pf growth 48h: -14%; Pf growth 96h: inconclusive; Lassa entry inh: -17%

How did CCc1ccc(/C=C(/C#N)C(N)=S)cc1 do in these assays?
Marburg entry inh: inconclusive; HCV inhibitor: -7%; HCMV inh: 17; Pf growth 48h: inconclusive; Pf growth 96h: 14%; Lassa entry inh: 12%

How did C[N+]1=CC2=c3c1c(O)c1c(c3=NCC2)C2(C=C(Br)C(=O)C(Br)=C2)CCN1 do in these assays?
HCMV inh: -102*

Results for CCCc1c(-c2ccccc2Br)ncn1Cc1ccccc1OC ?
HCMV inh: -73*

What do the screens show for `C/C1=C/CCCc2cc(OS(=O)(=O)C(F)(F)F)ccc2OCC1`?
HCMV inh: -5

Results for O=c1cc(-c2ccccc2)nc(SCc2nc(-c3ccccc3Cl)no2)[nH]1 ?
HCMV inh: 0; Lassa entry inh: 16%[46.1 µM]

What do the screens show for `O=C(c1cc(COc2cccc(C(F)(F)F)c2)on1)N1CCC(c2ccncc2)CC1`?
HCV inhibitor: inconclusive; Pf growth 48h: 6%; Pf growth 96h: inconclusive

What do the screens show for `Cc1ccc2nc3n(c(=O)c2c1)-c1cc(Cl)ccc1C(=O)NC3Cc1ccc(O)cc1` (configuration not stated)?
HCV inhibitor: inconclusive; HCMV inh: 1

Results for Cc1nnc(N2CCC(C(=O)NCc3ccc(F)cc3)CC2)c2nn(-c3ccc(Cl)cc3)c(C)c12 ?
HCMV inh: -86*; Lassa entry inh: -9%[46.1 µM]

What do the screens show for `NC(=O)c1ccc(N2CCN(c3ccc(O)cc3)CC2)c([N+](=O)[O-])c1`?
Marburg entry inh: inconclusive; HCV inhibitor: inconclusive; HCMV inh: -66*; Pf growth 48h: inconclusive; Pf growth 96h: 1.7µM*; Lassa entry inh: -30%

What do the screens show for `COc1ccc(-c2nc(CSCC(=O)NCC3CCCO3)c(C)o2)cc1OC` (configuration not stated)?
Marburg entry inh: 4%; HCV inhibitor: 5%; HCMV inh: 17; Pf growth 48h: 58%; Pf growth 96h: 15µM*; Lassa entry inh: 8%

What do the screens show for `CCOc1ccccc1NC(=O)C(=O)Nc1ccc2nc3n(c(=O)c2c1)CCCCC3`?
Marburg entry inh: 4%[46.1 µM]; HCMV inh: -3; Lassa entry inh: 25%[46.1 µM]

How did O=c1oc2ccccc2cc1-c1nc(-c2cccs2)no1 do in these assays?
HCMV inh: 16; Lassa entry inh: 4%[46.1 µM]

Results for Cc1cccc(NC(=O)Nc2nnc([C@@H]3C[C@H](O)[C@@H](CO)O3)s2)c1 ?
HCMV inh: 25

What do the screens show for `CC(=O)NC(c1cc(Cl)c2cccnc2c1O)C1CC1` (configuration not stated)?
HCMV inh: -97*; Pf growth 48h: 4.1µM*; Pf growth 96h: 13µM*

Results for COc1ccc2c(/C=C/c3cc[n+](C)cc3)c[nH]c2c1 ?
Marburg entry inh: -28%; HCV inhibitor: inconclusive; HCMV inh: -99*; Pf growth 48h: 1.2µM*; Pf growth 96h: 0.52µM*; Lassa entry inh: -15%

Screens as filed in PubChem BioAssay.
